From a collection of fitness landscapes (doi:10.1038/s41467-024-54723-y)
Over roughly 18,000 sequences, “TetR repression strength (sort-seq, GFP reporter)” has its median near 0.23; the highest 2% begin near 0.68. The full list was thinned out, with the highest values kept by preference.

These sequences were tested against TetR (class B, Tn10) (UniProt P04483) (assay: TetR repression strength (sort-seq, GFP reporter) (relative to tetO2 = 1); higher = stronger repression). Settings: E. coli.
Sequence of TetR (class B, Tn10) (P04483 whole entry): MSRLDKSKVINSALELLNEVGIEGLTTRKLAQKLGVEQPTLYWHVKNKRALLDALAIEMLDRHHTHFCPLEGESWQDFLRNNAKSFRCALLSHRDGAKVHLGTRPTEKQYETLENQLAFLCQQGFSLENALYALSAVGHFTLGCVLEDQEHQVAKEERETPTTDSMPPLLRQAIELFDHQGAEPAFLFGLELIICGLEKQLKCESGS
In short: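 Repression strength is the top bin index plus one minus the read-weighted mean bin, relative to the unaltered operator's value. A low-copy library in E. coli SIG10-MAX randomized eight operator positions between a constitutive promoter and sfGFP, with TetR expressed constitutively; cells grew 5 h at 37 °C in LB with 50 µg/mL chloramphenicol and 10^6 were FACS-sorted into 13 bins that were each Illumina-sequenced. Three independent transformations were averaged, keeping only members with ≥30 reads in all replicates and CV ≤0.5.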
With TCCCGATCAGTGAACGAGA the TetR repression strength was 0.628.
For TCCCGTGGAGTAGCAGAGA, the TetR repression strength was 0.169.
TCCCATCTAGTATCGGAGA showed a TetR repression strength of 0.908.
For TCCCGGACAGTCCGTGAGA, the TetR repression strength was 0.196.
In the case of TCCCACTAAGTTATAGAGA, the TetR repression strength is reported as 0.672.
Work on TCCCGTGTAGTGATCGAGA yielded a TetR repression strength of 0.209.
TCCCATAGAGTACTGGAGA showed a TetR repression strength of 0.169.
TCCCTGTCAGTGACAGAGA gave a TetR repression strength of 0.636.
TCCCCTTCAGTGAAGGAGA was tested, and the TetR repression strength was 0.702.
TCCCCAAGAGTCGACGAGA was tested, and the TetR repression strength was 0.264.
With TCCCGTTCAGTGCTAGAGA the TetR repression strength was 0.681.
In the case of TCCCTGGGAGTGTGTGAGA, the TetR repression strength is reported as 0.182.
Sequence TCCCGTCTAGTTAGAGAGA has a TetR repression strength of 0.224.
For TCCCACCGAGTGTTGGAGA, the TetR repression strength was 0.286.
TCCCCGTCAGTGATAGAGA gave a TetR repression strength of 0.35.
Work on TCCCAGTCAGTCCCAGAGA yielded a TetR repression strength of 0.365.
In the case of TCCCTTGAAGTCAGTGAGA, the TetR repression strength is reported as 0.236.
TCCCAGGGAGTGTTAGAGA gave a TetR repression strength of 0.263.
For TCCCACCGAGTGAGAGAGA, the TetR repression strength was 0.43.
With TCCCTATAAGTCGTCGAGA the TetR repression strength was 0.307.
In the case of TCCCGTCTAGTAGTGGAGA, the TetR repression strength is reported as 0.468.
TCCCGACCAGTTTCGGAGA showed a TetR repression strength of 0.0546.
For TCCCTGTCAGTGCCGGAGA, the TetR repression strength was 1.03.
For TCCCATTCAGTCAATGAGA, the TetR repression strength was 0.457.
TCCCCATTAGTATTCGAGA showed a TetR repression strength of 0.24.
With TCCCGTCTAGTGTTTGAGA the TetR repression strength was 0.371.
TCCCGTTGAGTTTCTGAGA showed a TetR repression strength of 0.744.
With TCCCTCGTAGTCTAAGAGA the TetR repression strength was 0.142.
Sequence TCCCGCAGAGTTGGCGAGA has a TetR repression strength of 0.186.
Work on TCCCTATCAGTCGCCGAGA yielded a TetR repression strength of 0.455.
With TCCCTGTAAGTTATAGAGA the TetR repression strength was 0.375.
TCCCTCCTAGTCTCCGAGA gave a TetR repression strength of 0.394.
TCCCGTTCAGTGATAGAGA showed a TetR repression strength of 0.819.
TCCCTATGAGTTCCAGAGA showed a TetR repression strength of 1.01.
Sequence TCCCATCTAGTTGGCGAGA has a TetR repression strength of 0.829.
In the case of TCCCTTGAAGTATCGGAGA, the TetR repression strength is reported as 0.146.
Sequence TCCCTATCAGTGATAGAGA has a TetR repression strength of 1.
For TCCCTGTGAGTCTCAGAGA, the TetR repression strength was 0.365.
TCCCTAAGAGTAAAAGAGA was tested, and the TetR repression strength was 0.839.
With TCCCCCATAGTCGGCGAGA the TetR repression strength was 0.134.
With TCCCTAACAGTGATTGAGA the TetR repression strength was 0.745.
Work on TCCCTTTGAGTCTTTGAGA yielded a TetR repression strength of 0.181.
For TCCCGTTCAGTGATCGAGA, the TetR repression strength was 0.724.
Sequence TCCCCAATAGTTAGGGAGA has a TetR repression strength of 0.699.
For TCCCATCTAGTGCGTGAGA, the TetR repression strength was 0.708.
TCCCAGGCAGTGCAGGAGA was tested, and the TetR repression strength was 0.143.
TCCCGGACAGTTGGTGAGA gave a TetR repression strength of 0.421.
Work on TCCCAAAAAGTTCCGGAGA yielded a TetR repression strength of 0.0327.
Sequence TCCCGAAAAGTGCAGGAGA has a TetR repression strength of 0.26.
With TCCCAGCTAGTGAGAGAGA the TetR repression strength was 0.36.
TCCCAGTGAGTCCATGAGA showed a TetR repression strength of 0.163.
With TCCCTAGTAGTACTGGAGA the TetR repression strength was 0.176.
Work on TCCCAGGCAGTCGGTGAGA yielded a TetR repression strength of 0.213.
For TCCCGTACAGTTGATGAGA, the TetR repression strength was 0.2.
With TCCCTTTTAGTGTATGAGA the TetR repression strength was 0.271.
TCCCCATAAGTGATAGAGA showed a TetR repression strength of 0.522.
In the case of TCCCTATCAGTTATAGAGA, the TetR repression strength is reported as 0.809.
TCCCTTTGAGTAAGTGAGA was tested, and the TetR repression strength was 1.15.
TCCCGGGCAGTCGTCGAGA showed a TetR repression strength of 0.311.
In the case of TCCCATTGAGTCCTAGAGA, the TetR repression strength is reported as 0.304.
TCCCGGGTAGTTAATGAGA showed a TetR repression strength of 1.
Sequence TCCCAATCAGTTTAAGAGA has a TetR repression strength of 0.368.
TCCCGCGAAGTTGGTGAGA gave a TetR repression strength of 0.202.
With TCCCGGGAAGTCCGCGAGA the TetR repression strength was 0.144.
In the case of TCCCTGCAAGTTGATGAGA, the TetR repression strength is reported as 0.246.
Work on TCCCTTCTAGTTTTTGAGA yielded a TetR repression strength of 0.415.
Sequence TCCCGTCAAGTAGCCGAGA has a TetR repression strength of 1.02.
In the case of TCCCCAGTAGTGTAAGAGA, the TetR repression strength is reported as 0.139.
TCCCTATGAGTGAGCGAGA showed a TetR repression strength of 0.278.
Sequence TCCCTATGAGTTCCCGAGA has a TetR repression strength of 0.289.
TCCCGATGAGTTAGAGAGA gave a TetR repression strength of 0.749.
TCCCTGGGAGTTGGGGAGA was tested, and the TetR repression strength was 0.211.
TCCCGTTCAGTATGGGAGA gave a TetR repression strength of 0.106.
TCCCTAAAAGTACAGGAGA showed a TetR repression strength of 0.262.
TCCCTATGAGTTCGAGAGA gave a TetR repression strength of 0.195.
With TCCCCGTCAGTGCGCGAGA the TetR repression strength was 0.229.
TCCCTCGTAGTGAGTGAGA gave a TetR repression strength of 0.507.
TCCCTATGAGTAAAAGAGA gave a TetR repression strength of 0.24.
In the case of TCCCAAGTAGTCAATGAGA, the TetR repression strength is reported as 0.663.
TCCCGTCAAGTACCCGAGA gave a TetR repression strength of 0.325.
TCCCGGAAAGTCTAGGAGA was tested, and the TetR repression strength was 0.216.
Sequence TCCCCATAAGTCCTTGAGA has a TetR repression strength of 0.415.
Sequence TCCCGAGAAGTGCCTGAGA has a TetR repression strength of 0.178.
In the case of TCCCTCGGAGTGGGAGAGA, the TetR repression strength is reported as 0.217.
With TCCCTTCCAGTTCACGAGA the TetR repression strength was 0.325.
For TCCCCTATAGTATAGGAGA, the TetR repression strength was 0.0691.
TCCCGCAGAGTTAGAGAGA gave a TetR repression strength of 0.5.
Work on TCCCCTGCAGTATTAGAGA yielded a TetR repression strength of 0.211.
With TCCCCGGGAGTCCACGAGA the TetR repression strength was 0.252.
TCCCTTGCAGTTAACGAGA showed a TetR repression strength of 0.104.
With TCCCACTCAGTGAGAGAGA the TetR repression strength was 0.514.
With TCCCGTGCAGTCGTGGAGA the TetR repression strength was 1.
TCCCTGTTAGTTGTCGAGA was tested, and the TetR repression strength was 0.341.
TCCCGCGTAGTTAATGAGA showed a TetR repression strength of 0.421.
TCCCCAAAAGTGTGGGAGA was tested, and the TetR repression strength was 0.821.
For TCCCTTCTAGTTGTTGAGA, the TetR repression strength was 0.216.
With TCCCGTTAAGTTCCTGAGA the TetR repression strength was 0.721.
Work on TCCCTTATAGTCTCGGAGA yielded a TetR repression strength of 0.214.
With TCCCAGCGAGTGAGCGAGA the TetR repression strength was 0.153.
Work on TCCCTTCCAGTATCAGAGA yielded a TetR repression strength of 0.0836.
In the case of TCCCTTACAGTTCCAGAGA, the TetR repression strength is reported as 0.363.
In the case of TCCCAGCGAGTGCAAGAGA, the TetR repression strength is reported as 0.364.
With TCCCAGCCAGTCGGGGAGA the TetR repression strength was 0.184.
With TCCCGACCAGTGCGGGAGA the TetR repression strength was 0.222.
Work on TCCCGCCAAGTGCGCGAGA yielded a TetR repression strength of 0.258.
TCCCATAAAGTTCAAGAGA was tested, and the TetR repression strength was 0.224.
In the case of TCCCCATCAGTGAGCGAGA, the TetR repression strength is reported as 0.19.
TCCCTTTCAGTCGAGGAGA was tested, and the TetR repression strength was 0.369.
For TCCCGTAGAGTGTACGAGA, the TetR repression strength was 0.175.
TCCCCTATAGTGCTAGAGA was tested, and the TetR repression strength was 0.285.
In the case of TCCCTTCCAGTTACCGAGA, the TetR repression strength is reported as 0.351.
With TCCCATCTAGTATCTGAGA the TetR repression strength was 0.199.
TCCCTAGGAGTAGGAGAGA gave a TetR repression strength of 0.268.
Sequence TCCCTATCAGTTTTCGAGA has a TetR repression strength of 0.523.
For TCCCTATGAGTACCAGAGA, the TetR repression strength was 0.857.
TCCCCCACAGTGTAAGAGA showed a TetR repression strength of 0.183.
With TCCCCTCGAGTCTGAGAGA the TetR repression strength was 0.89.
Sequence TCCCTAGCAGTGATAGAGA has a TetR repression strength of 0.858.
Sequence TCCCCGGAAGTTGCGGAGA has a TetR repression strength of 0.0399.
With TCCCGTCTAGTTCTAGAGA the TetR repression strength was 0.36.
TCCCGGATAGTCTTTGAGA showed a TetR repression strength of 0.125.
For TCCCGGGCAGTAATCGAGA, the TetR repression strength was 0.121.
TCCCCCGAAGTTAAGGAGA was tested, and the TetR repression strength was 0.155.
Work on TCCCGAGTAGTTATCGAGA yielded a TetR repression strength of 0.34.
TCCCGAGAAGTCCGAGAGA showed a TetR repression strength of 0.474.
In the case of TCCCAACAAGTGAATGAGA, the TetR repression strength is reported as 0.336.
TCCCAGGGAGTGCCGGAGA was tested, and the TetR repression strength was 0.19.
For TCCCCAGGAGTGATGGAGA, the TetR repression strength was 0.176.
Sequence TCCCTTGGAGTTAGGGAGA has a TetR repression strength of 0.2.
Sequence TCCCTTGCAGTGATCGAGA has a TetR repression strength of 0.654.
TCCCCGTGAGTCAGGGAGA was tested, and the TetR repression strength was 0.152.
